Common to all, as to settings: concentration: 1 μM, replicates: in singlicate; n = 1
Test [1] deals with T1, MEK5.
T1 construct: gene MAP2K5

Test [2] concerns T2, MEK6.
T2 construct: gene MAP2K6

The subject of test [3] is MELK.
The test system of test [4] is MERTK.
Test [5] concerns MET.
In test [6] the test system is T3, MINK.
T3 construct: gene MINK1

Test [7] deals with MKK7.
Test [8] deals with MKNK1.
Test [9] concerns MKNK2.
Test [10] deals with T4, MLCK.
T4 construct: gene MYLK3
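Further: KINOMEscan kinase panel screen.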

`O=C(Nc1ccccc1F)NC1CCN(c2ccnc(Nc3ccc(F)cc3)n2)CC1` [GSK1379800]: the “%Inh” value is recorded as 13% in test [1]; 0% in test [2]; 15% in [3]; 0% in test [4]; 0% in [5]; 0% in test [6]. For the same compound, the “%Inh” value came to 17% in test [7], 0% in test [8], 0% in [9] and 0% in test [10].

Consider `COc1ccc(Nc2nccc(N3CCC(NC(=O)Nc4cccc(OC)c4)C3)n2)cc1` (stereo not shown) [GSK1379742], for which the “%Inh” value is reported as 46% in [1]; 0% in test [2]; 7% in test [3]; 19% in [4]; 0% in [5]; 0% in test [6]. Further, the “%Inh” value turned out to be 0% in test [7], 3% in test [8], 0% in [9] and 0% in test [10].

As to `c1ccc(Oc2ccc(Nc3ccnc4cc(-c5ccc(CNCCN6CCOCC6)o5)ccc34)cc2)nc1` [GW567145], the “%Inh” value in test [1] is listed as 100%; in test [2] it was 0%; in test [3], 0%; in test [4] it was 9%; in test [5], 0%; in test [6] it was 37%. The “%Inh” value in test [7] is reported as 0%; in test [8], 0%; in test [9], 19%; in test [10] it was 10%.

For the compound `O=C(Nc1cccc(-c2nn3ncccc3c2-c2ccnc(Nc3ccccc3)n2)c1)c1c(F)cccc1F` [GSK198271], the “%Inh” value in test [1] stood at 99.9%; in test [2], 59%; in test [3], 0%; in test [4] it was 79%; in test [5], 43%; in test [6], 23%. The “%Inh” value in test [7] is 27%; in test [8] it was 11%; in test [9], 7%; in test [10], 8%.

Turning to `Cc1occc1-c1ncc(OC[C@@H](N)Cc2c[nH]c3ccccc23)cc1-c1ccc2[nH]nc(C)c2c1.O=C(O)C(F)(F)F` [GSK682037], the “%Inh” value in test [1] came out at 76%; in [2], 13%; in test [3], 50%; in [4], 66%; in test [5], 45%; in [6], 97.2%. The “%Inh” value in test [7] was 17%; in [8] it was 0%; in [9], 0%; in test [10], 39%.

Regarding `COC(=O)Nc1nc2ccc(Oc3ccc(NC(=O)Nc4cc(C(F)(F)F)ccc4F)cc3)cc2n1C.Cl` [GW692089], the “%Inh” value is given as 15% in test [1]; 0% in test [2]; 0% in [3]; 94.2% in test [4]; 62% in test [5]; 20% in test [6]. Moreover, the “%Inh” value in [7] was 0%; in test [8], 75%; in [9] it was 90.2%; in test [10], 34%.

On to `O=C(O)C(F)(F)F.O=C(O)C(F)(F)F.O=c1[nH]ccc2nc(N[C@@H]3CCCNC3)nc(Nc3ccc(S(=O)(=O)N4CCOCC4)cc3)c12` [GSK2177277], for which the “%Inh” value in test [1] was found to be 100%; in test [2], 86%; in test [3], 100%; in test [4], 100%; in [5], 90.2%; in [6] it was 98.1%. In addition, the “%Inh” value is on record as 81% in test [7], 7% in test [8], 59% in test [9] and 90.8% in test [10].

On to `FC(F)(F)c1ccc(/C=C/c2cncnc2Nc2ccc3[nH]c(Cc4ccccc4)nc3c2)cc1` [GW709199], for which the “%Inh” value in [1] stood at 32%; in test [2] it was 0%; in test [3], 0%; in test [4], 4%; in test [5], 16%; in [6], 1%. For the same compound, the “%Inh” value in test [7], in test [8], in test [9] and in [10] was 0% in each case.

With `CN(C)S(=O)(=O)c1cc(-c2ccc3nccc(-c4cccc(S(N)(=O)=O)c4)c3c2)cnc1N` [GSK1669921], the “%Inh” value in [1] is 56%; in test [2], 0%; in test [3], 0%; in test [4], 33%; in [5], 0%; in [6], 19%. Moreover, the “%Inh” value in [7] came to 0%; in test [8], 0%; in test [9] it was 4%; in test [10], 0%.

For `COc1cc(Nc2nccc(N3CCC(NC(=O)c4cc5ccccc5s4)C3)n2)cc(OC)c1OC` (stereo not shown) [GSK1379760], the “%Inh” value in test [1] is reported as 88%; in [2] it was 0%; in test [3], 15%; in test [4], 45%; in test [5], 31%; in test [6] it was 0%. Further, the “%Inh” value in test [7] is recorded as 38%; in test [8] it was 30%; in test [9], 21%; in test [10], 0%.

On to `COc1cc(Nc2nccc(N3CCC(NC(=O)Nc4cccc(C(C)=O)c4)C3)n2)cc(OC)c1OC` (stereo not shown) [GSK1379753], for which the “%Inh” value in [1] was determined as 99.6%; in [2], 0%; in test [3], 0%; in test [4], 23%; in [5], 12%; in [6], 0%. The “%Inh” value is reported as 0% in test [7], 9% in test [8], 62% in test [9] and 0% in test [10].

In the case of `COc1cc(Nc2ncc3c(C)nc(-c4cc5ccccc5[nH]4)n3n2)cc(OC)c1OC` [GW869516], the “%Inh” value was 78% in [1]; 0% in test [2]; 49% in [3]; 56% in [4]; 0% in test [5]; 1% in [6]. The “%Inh” value is 0% in [7], 0% in test [8], 0% in test [9] and 36% in test [10].

`Cc1ccc(S(=O)(=O)Nc2ccc(Nc3nccc(Nc4cccc5[nH]ncc45)n3)cc2)cc1` [GSK581271]: the “%Inh” value in test [1] is given as 69%; in [2], 0%; in test [3] it was 0%; in [4], 9%; in [5], 0%; in test [6], 0%. In addition, the “%Inh” value in test [7] is on record as 0%; in test [8], 0%; in test [9], 1%; in test [10], 0%.

Regarding `COc1ccc(CNC(=O)NC2CCN(c3ccnc(Nc4ccc(F)cc4)n3)CC2)cc1` [GSK1379788], the “%Inh” value in [1] came out at 9%; in test [2], 0%; in test [3] it was 0%; in test [4], 0%; in test [5] it was 0%; in test [6], 0%. The “%Inh” value worked out at 0% in test [7], 2% in [8], 0% in test [9] and 0% in test [10].

`CN1CCN(Cc2cccc(-c3ccc4c(Nc5ccc(Oc6ccccc6)cc5)ccnc4c3)c2)CC1` [GW578342]: the “%Inh” value in [1] is recorded as 100%; in test [2] it was 0%; in test [3] it was 16%; in [4], 0%; in test [5], 5%; in test [6] it was 9%. In addition, the “%Inh” value in test [7] was found to be 7%; in test [8], 8%; in [9], 51%; in test [10], 1%.

`Nc1n[nH]c2cnc(-c3ccccc3)cc12` [SB-642124]: the “%Inh” value stood at 52% in test [1]; 0% in [2]; 28% in [3]; 43% in [4]; 0% in test [5]; 53% in [6]. In addition, the “%Inh” value in test [7] is on record as 0%; in test [8], 13%; in test [9], 8%; in [10] it was 1%.

For the origin of these results see article PMC5540273 (PLoS ONE, 2017).
